Measured values: PubChem BioAssay (NCI)
Compounds without any hit were thinned out: in the full panel of roughly 83,000, 20% have a hit.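 Percent growth is the endpoint: 0 to 100 indicates growth inhibition (40 means 60% inhibition), 0 means no net growth, and negative values indicate cell death.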 Unmarked numbers belong to inactive results. The source made the active and inactive calls. The calls were made as follows: active = growth percent below 10; inactive = the rest.

Columns and labels:
Assay in all cases: NCI-60 one-dose screen, 48 h (100 = growth as untreated, 0 = no growth, -100 = all killed)
Details in all cases: 10 µM unless noted
SK-MEL-2 melanoma = system: SK-MEL-2 melanoma
EKVX NSCLC = system: EKVX NSCLC
SN12C renal = system: SN12C renal
UO-31 renal = system: UO-31 renal
TK-10 renal = system: TK-10 renal
ACHN renal = system: ACHN renal
CAKI-1 renal = system: CAKI-1 renal
A498 renal = system: A498 renal
CCRF-CEM leukemia = system: CCRF-CEM leukemia
MOLT-4 leukemia = system: MOLT-4 leukemia

Row | SMILES | growth (SK-MEL-2 melanoma) | growth (EKVX NSCLC) | growth (SN12C renal) | growth (UO-31 renal) | growth (TK-10 renal) | growth (ACHN renal) | growth (CAKI-1 renal) | growth (A498 renal) | growth (CCRF-CEM leukemia) | growth (MOLT-4 leukemia)
1 | Cc1cc(C)c2c(c1)N(C)c1ncnc(-n3c(C)nc4cc(C)ccc43)c1CC2C (stereo not given) | 46.7% | 45.2% | 62.3% | 39% | 53.3% | 39.4% | 37.3% | 0.985% (active) | 21.6% | 27.8%
2 | CCNC(=O)N1CCc2c(Br)c3c(c(OC)c2C1Cc1ccc(OC)cc1)OCO3 (stereo not given) | 15.4% | 54.4% | 49.9% | 40.2% | 65.6% | 33.6% | 18.6% | -12.4% (active) | 31.5% | 23.6%
3 | COC(=O)/C=C1/SC(=Nc2ccc(F)cc2)N(CCc2c[nH]c3ccc(O)cc23)C1=O | -0.819% (active) | 55.9% | 42.5% | 46.4% | 84% | 33.8% | 52.1% | 49.8% | 3.69% (active) | 0.14% (active)
4 | CCN(CC)CCOc1ccc(C(=O)/C=C\c2ccc(Cl)cc2Cl)cc1 | 81% | 63.5% | 43.4% | 25% | 75.9% | 52.7% | 55% | 70% | 7.28% (active) | -13.1% (active)
5 | O=C1c2cccnc2C(=O)c2c1c(C(=O)OCCc1ccccn1)c1ccccn21 | -35.4% (active) | 25.4% | -33.4% (active) | -48.7% (active) | -43.9% (active) | -48.5% (active) | 8.74% (active) | -57% (active) | -14.1% (active) | -0.142% (active)
6 | CC(C)(C)c1ccc(C(=O)N/N=C/c2ccc(O)cc2O)cc1 | 38.3% | 21.5% | 23.3% | 12.2% | 40.1% | 15.2% | 15% | 13.6% | 9.83% (active) | 13.3%
7 | CN1C(=O)N2CN3CCCN(C3)CN3C(=S)NC1C23 (stereo not given) | 108% | 104% | 97.7% | 99.5% | 108% | 118% | 98% | 98.9% | 90.2% | 111%
8 | CCN(CCNc1ccc(C)c2sc3cc(Cl)ccc3c(=O)c12)CC(C)(C)O | 56.6% | 82% | 71.5% | 50.5% | 75.7% | 69.3% | 55.8% | 75.5% | 79.5% | 70.5%
9 | N#Cc1c(-c2ccc(Cl)cc2)nc(NN=Cc2ccc[nH]2)nc1N1CCOCC1 | 98.8% | 66% | 40.1% | 14.8% | 63.3% | 82.5% | 63.2% | 31.7% | 20.8% | 17.4%
10 | O=C(Nc1ccc(Nc2ccncc2)cc1)c1ccc(Nc2ccnc3ccc([N+](=O)[O-])cc23)cc1 | 111% | 107% | 113% | 95.7% | 140% | 100% | 105% | 130% | 63.9% | 40.7%
11 | CCCCCc1ccc(S(=O)(=O)Nc2ccc3nc(N)oc3c2)cc1 | 101% | 33.2% | 58.8% | 35.8% | 84.6% | 60.3% | 51.1% | 32.6% | 51.8% | 37.1%
12 | CN(C)CCCn1c2c(c3ccncc3c1=O)C(=O)c1ccccc1-2 | -4.66% (active) | 82.7% | 6.53% (active) | -37.4% (active) | 12.8% | -38.4% (active) | 10.8% | 58% | 1.34% (active) | -15% (active)
13 | COc1ccc(Cl)cc1Nc1nc(C(F)(F)F)ccc1C(=O)N/N=C/c1ccc([N+](=O)[O-])cc1 | -8.38% (active) | 0.805% (active) | 5.05% (active) | -1.49% (active) | 10.5% | -9.86% (active) | 4.56% (active) | 3.24% (active) | 9.15% (active) | 2.93% (active)
14 | COc1cc2c(cc1OCCCN1CCN(C(=S)SCCC(C#N)(c3ccccc3)c3ccccc3)CC1)N=C[C@@H]1CCCN1C2=O | -80% (active) | -95.6% (active) | -43.9% (active) | 4.62% (active) | -59.7% (active) | -46.1% (active) | -44.1% (active) | -100% (active) | -35% (active) | -8.92% (active)
15 | Cc1cc2oc(/C=C/c3ccccc3)cc(=O)c2c(C)c1Cl | 103% | 101% | 99.1% | 94.4% | 91.6% | 110% | 84.6% | 142% | 99.2% | 62.6%
16 | CS(=O)(=O)Nc1cc(-c2ccc3ncnc(Nc4ccc(OCc5ccccn5)c(Cl)c4)c3c2)cnc1Cl | -65% (active) | 3.3% (active) | 20% | 0.194% (active) | -19.8% (active) | 23.7% | 29.2% | -61% (active) | -2.25% (active) | -29.5% (active)
17 | N#Cc1c(-c2ccccc2)nc2c(c(-c3ccccc3)nn2-c2ccccc2)c1-c1ccc(N2CCCCC2)cc1 | 110% | 99.5% | 99.4% | 84.9% | 103% | 101% | 86.1% | 97.7% | 96.5% | 95.5%
18 | Nc1cccc(-c2ccc(COc3ccc(CC4SC(=O)NC4=O)cc3)cc2)c1 (stereo not given) | 52.3% | 62.2% | 68.6% | 53.3% | 91.5% | 62.6% | 47.3% | 110% | 52.3% | 43.2%
19 | Cc1nn(-c2ccc([N+](=O)[O-])cc2)c2ncnc(N/N=C/c3ccccc3O)c12 | 31.6% | -0.848% (active) | 6.16% (active) | -11.5% (active) | 35.5% | 12% | 3.95% (active) | 65.6% | -12.4% (active) | 4% (active)
20 | COC(=O)Cn1c2c(c3c(OC)cccc31)C(=O)c1ccccc1-2 | 109% | 103% | 91.4% | 82.5% | 115% | 94.9% | 110% | 101% | 81.4% | 83.8%
21 | CCOC(=O)c1c(C)nc2c(c1N)C(=O)C(=O)N2Cc1ccc(OC)cc1 | 113% | 90.9% | 82.6% | 59.6% | 96% | 66.3% | 83.3% | 90.4% | 59.1% | 101%
22 | O=C(O)CCCCCCCCCCN1C(=O)/C(=C2/C(=O)N(CC(=O)O)c3ccc(Br)cc32)SC1=S | 100% | 97.2% | 86.3% | 72.8% | 128% | 84.2% | 83.8% | 95.2% | 71.4% | 34.2%
23 | C=C1C(=O)O[C@H]2[C@H]1CC/C(COC(=O)/C=C\C(=O)NCc1ccc(Cn3c(=O)sn(CCCCl)c3=O)cc1)=C\CC[C@@]1(C)O[C@@H]21 | 83.4% | 94.1% | 64.9% | 53.1% | 57.7% | 40.2% | 51.6% | 103% | 1.6% (active) | 60.7%
24 | C#CCOc1cccc(Nc2ncnc3c2ncn3C2CCN(C(=O)CCl)C2)c1 (stereo not given) | -0.328% (active) | 5.11% (active) | -71.3% (active) | -97.8% (active) | -83.8% (active) | -98.9% (active) | -97.4% (active) | 85.9% | -28% (active) | -26.8% (active)
25 | CC1=C2CC/C(C)=C/CC[C@]3(C)O[C@H]3CC/C(C)=C/[C@H]2OC1 | 92.6% | 103% | 95.5% | 84.7% | 100% | 90.9% | 87% | 97% | 84.9% | 86.5%
26 | Cc1oc(-c2ccc(Cl)cc2)nc1C1=NN(C(=O)c2ccncc2)C(c2ccccc2)C1 (stereo not given) | 97.2% | 95.8% | 88.7% | 59.5% | 114% | 92% | 76% | 78% | 93.4% | 77.1%
27 | O=C1CCCCN1c1ccc(C2=NCCCN2)cc1 | 111% | 97.8% | 92.9% | 79.1% | 98.8% | 95.7% | 100% | 93.7% | 116% | 80%
